# PubChem BioAssay AID1159580 (chemical genetic matrix, 2015)
# The whole screen tested about 5,500 compounds, of which about 2,000 (36%) were called active. About 18% were inconclusive and are not listed. The list shows a part of the results. A number with no mark means an inactive call. Cut-off read from the data, not from the text of the source: active = normalized growth mostly below about 0.91 (no sharp cut-off); inconclusive = no clear call, values can overlap the other calls; inactive = mostly above about 0.92.
# Assay: chemical genetic growth profiling, strain panel (AID 1159580);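 note: tested at 20 µM; growth read once vehicle control cultures reached saturation at 30 °C; 1 = growth at the plate median or of vehicle wells; lower values mean less growth of the strain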
# Conditions: growth OD
smiles,measurement,setting,value
C#CCCCCCCCCCCCC(O)CC(O)COC(C)=O (stereo unspecified),normalized growth,"S. cerevisiae deletion strains, locus YKL009W, strain mrt4, hits give low values",0.8 (active)
same,normalized growth,"S. cerevisiae deletion strains, locus YKL068W, hits give low values",0.985
same,normalized growth,"S. cerevisiae deletion strains, locus YKL085W, strain MDH1 (second series), hits give low values",0.964
same,normalized growth,"S. cerevisiae deletion strains, locus YKL085W, strain MDH1, hits give low values",0.964
same,normalized growth,"S. cerevisiae deletion strains, locus YKL160W, strain elf1, hits give low values",0.864 (active)
same,normalized growth,"S. cerevisiae deletion strains, locus YKL190W, strain CNB1, hits give low values",0.986
same,normalized growth,"S. cerevisiae deletion strains, locus YKR001C, strain vps1, hits give low values",0.871 (active)
same,normalized growth,"S. cerevisiae deletion strains, locus YKR026C, strain gcn3, hits give low values",0.843 (active)
same,normalized growth,"S. cerevisiae deletion strains, locus YKR091W, strain srl3, hits give low values",0.996
same,normalized growth,"S. cerevisiae deletion strains, locus YLL001W, strain dnm1, hits give low values",0.913
same,normalized growth,"S. cerevisiae deletion strains, locus YLL026W, hits give low values",0.344 (active)
same,normalized growth,"S. cerevisiae deletion strains, locus YLL041C, strain sdh2, hits give low values",0.542 (active)
same,normalized growth,"S. cerevisiae deletion strains, locus YLR027C, strain aat2, hits give low values",0.478 (active)
same,normalized growth,"S. cerevisiae deletion strains, locus YLR039C, strain RIC1, hits give low values",0.976
same,normalized growth,"S. cerevisiae deletion strains, locus YLR058C, strain SHM2, hits give low values",0.965
same,normalized growth,"S. cerevisiae deletion strains, locus YLR102C, strain apc9, hits give low values",0.968
same,normalized growth,"S. cerevisiae deletion strains, locus YLR113W, strain HOG1, hits give low values",0.94
same,normalized growth,"S. cerevisiae deletion strains, locus YLR221C, strain rsa3, hits give low values",0.305 (active)
same,normalized growth,"S. cerevisiae deletion strains, locus YLR258W, strain gsy2, hits give low values",0.493 (active)
same,normalized growth,"S. cerevisiae deletion strains, locus YLR262C, strain YPT6 (second series), hits give low values",0.726 (active)
same,normalized growth,"S. cerevisiae deletion strains, locus YLR262C, strain YPT6, hits give low values",0.962
same,normalized growth,"S. cerevisiae deletion strains, locus YLR268W, strain sec22, hits give low values",0.927
same,normalized growth,"S. cerevisiae deletion strains, locus YLR320W, strain mms22, hits give low values",0.647 (active)
same,normalized growth,"S. cerevisiae deletion strains, locus YLR330W, strain CHS5, hits give low values",0.981
same,normalized growth,"S. cerevisiae deletion strains, locus YLR342W, strain FKS1 (second series), hits give low values",0.856
same,normalized growth,"S. cerevisiae deletion strains, locus YLR342W, strain FKS1, hits give low values",0.647 (active)
same,normalized growth,"S. cerevisiae deletion strains, locus YLR357W, strain rsc2, hits give low values",0.958
same,normalized growth,"S. cerevisiae deletion strains, locus YLR370C, strain arc18, hits give low values",0.994
same,normalized growth,"S. cerevisiae deletion strains, locus YLR371W, strain rom2, hits give low values",0.958
same,normalized growth,"S. cerevisiae deletion strains, locus YLR384C, strain iki3, hits give low values",0.967
same,normalized growth,"S. cerevisiae deletion strains, locus YLR418C, strain cdc73, hits give low values",0.861
same,normalized growth,"S. cerevisiae deletion strains, locus YML016C, strain PPZ1, hits give low values",0.978
same,normalized growth,"S. cerevisiae deletion strains, locus YML032C, strain rad52, hits give low values",0.868 (active)
same,normalized growth,"S. cerevisiae deletion strains, locus YML120C, strain ndi1, hits give low values",0.171 (active)
same,normalized growth,"S. cerevisiae deletion strains, locus YML124C, strain tub3, hits give low values",0.972
same,normalized growth,"S. cerevisiae deletion strains, locus YMR058W, strain fet3, hits give low values",0.749 (active)
same,normalized growth,"S. cerevisiae deletion strains, locus YMR078C, strain ctf18, hits give low values",0.954
same,normalized growth,"S. cerevisiae deletion strains, locus YMR125W, strain sto1, hits give low values",0.908
same,normalized growth,"S. cerevisiae deletion strains, locus YMR129W, hits give low values",0.316 (active)
same,normalized growth,"S. cerevisiae deletion strains, locus YMR205C, strain PFK2, hits give low values",0.507 (active)
same,normalized growth,"S. cerevisiae deletion strains, locus YMR223W, strain ubp8, hits give low values",0.889 (active)
same,normalized growth,"S. cerevisiae deletion strains, locus YMR231W, strain pep5, hits give low values",1.01
same,normalized growth,"S. cerevisiae deletion strains, locus YMR263W, strain SAP30, hits give low values",0.966
same,normalized growth,"S. cerevisiae deletion strains, locus YMR307W, strain GAS1, hits give low values",0.885
same,normalized growth,"S. cerevisiae deletion strains, locus YNL067W, strain RPL9B, hits give low values",0.928
same,normalized growth,"S. cerevisiae deletion strains, locus YNL071W, strain lat1, hits give low values",0.208 (active)
same,normalized growth,"S. cerevisiae deletion strains, locus YNL128W, strain TEP1, hits give low values",0.961
same,normalized growth,"S. cerevisiae deletion strains, locus YNL153C, strain GIM3, hits give low values",0.994
same,normalized growth,"S. cerevisiae deletion strains, locus YNL183C, strain NPR1, hits give low values",0.954
same,normalized growth,"S. cerevisiae deletion strains, locus YNL209W, strain ssb2, hits give low values",0.886 (active)
same,normalized growth,"S. cerevisiae deletion strains, locus YNL233W, strain BNI4, hits give low values",0.906
same,normalized growth,"S. cerevisiae deletion strains, locus YNL248C, strain rpa49, hits give low values",0.84 (active)
same,normalized growth,"S. cerevisiae deletion strains, locus YNL250W, strain rad50, hits give low values",0.946
same,normalized growth,"S. cerevisiae deletion strains, locus YNL271C, strain bni1, hits give low values",0.942
same,normalized growth,"S. cerevisiae deletion strains, locus YNL298W, strain CLA4, hits give low values",0.786 (active)
same,normalized growth,"S. cerevisiae deletion strains, locus YNL307C, strain MCK1, hits give low values",0.744 (active)
same,normalized growth,"S. cerevisiae deletion strains, locus YNL322C, strain KRE1 (second series), hits give low values",0.633 (active)
same,normalized growth,"S. cerevisiae deletion strains, locus YNL322C, strain KRE1, hits give low values",0.98
same,normalized growth,"S. cerevisiae deletion strains, locus YNR049C, strain mso1, hits give low values",1.01
same,normalized growth,"S. cerevisiae deletion strains, locus YNR052C, strain pop2, hits give low values",0.896 (active)
same,normalized growth,"S. cerevisiae deletion strains, locus YOL006C, strain TOP1, hits give low values",0.85
same,normalized growth,"S. cerevisiae deletion strains, locus YOL012C, strain htz1",1.07
same,normalized growth,"S. cerevisiae deletion strains, locus YOL147C, strain pex11, hits give low values",0.953
same,normalized growth,"S. cerevisiae deletion strains, locus YOR001W, strain rrp6, hits give low values",0.397 (active)
same,normalized growth,"S. cerevisiae deletion strains, locus YOR061W, strain CKA2, hits give low values",0.893
same,normalized growth,"S. cerevisiae deletion strains, locus YOR069W, strain VPS5, hits give low values",0.992
same,normalized growth,"S. cerevisiae deletion strains, locus YOR070C, strain gyp1, hits give low values",0.878 (active)
same,normalized growth,"S. cerevisiae deletion strains, locus YOR080W, strain dia2, hits give low values",0.952
same,normalized growth,"S. cerevisiae deletion strains, locus YOR083W, strain WHI5, hits give low values",0.866 (active)
same,normalized growth,"S. cerevisiae deletion strains, locus YOR106W, strain vam3, hits give low values",0.442 (active)
same,normalized growth,"S. cerevisiae deletion strains, locus YOR136W, strain idh2, hits give low values",0.934
same,normalized growth,"S. cerevisiae deletion strains, locus YOR144C, strain elg1, hits give low values",0.973
same,normalized growth,"S. cerevisiae deletion strains, locus YOR184W, strain ser1, hits give low values",0.774 (active)
same,normalized growth,"S. cerevisiae deletion strains, locus YOR231W, strain MKK1, hits give low values",1.01
same,normalized growth,"S. cerevisiae deletion strains, locus YOR265W, strain rbl2, hits give low values",0.926 (active)
same,normalized growth,"S. cerevisiae deletion strains, locus YOR270C, strain vph1, hits give low values",0.506 (active)
same,normalized growth,"S. cerevisiae deletion strains, locus YOR290C, strain snf2, hits give low values",0.899
same,normalized growth,"S. cerevisiae deletion strains, locus YOR316C, strain cot1, hits give low values",0.969
same,normalized growth,"S. cerevisiae deletion strains, locus YPL051W, strain arl3, hits give low values",0.831 (active)
same,normalized growth,"S. cerevisiae deletion strains, locus YPL055C, strain LGE1, hits give low values",0.904
same,normalized growth,"S. cerevisiae deletion strains, locus YPL078C, strain atp4, hits give low values",0.829 (active)
same,normalized growth,"S. cerevisiae deletion strains, locus YPL106C, strain sse1, hits give low values",0.58 (active)
same,normalized growth,"S. cerevisiae deletion strains, locus YPL240C, strain hsp82, hits give low values",0.342 (active)
same,normalized growth,"S. cerevisiae deletion strains, locus YPL241C, strain CIN2, hits give low values",0.983
same,normalized growth,"S. cerevisiae deletion strains, locus YPL256C, strain CLN2, hits give low values",0.981
same,normalized growth,"S. cerevisiae deletion strains, locus YPR119W, strain clb2, hits give low values",0.97
same,normalized growth,"S. cerevisiae deletion strains, locus YPR141C, strain kar3, hits give low values",0.979
same,normalized growth,"S. cerevisiae deletion strains, locus YPR163C, strain tif3, hits give low values",0.961
same,normalized growth,"S. cerevisiae deletion strains, locus YPR167C, strain met16, hits give low values",0.969
same,normalized growth,"S. cerevisiae deletion strains, strain wtn01, hits give low values",0.928
same,normalized growth,"S. cerevisiae strains, strain wild type, hits give low values",0.97
